Consider 40 molecules from PubChem BioAssay (Tox21).

The structures appear in SMILES notation. Records with an inconclusive call do not appear. A call without a number means that no potency is given here. Activity calls are given as the source filed them. Calls come from the whole dose curve; as a rule, active = well fitted inhibition curve with a large enough effect in the repeat runs; inconclusive = weak or mixed curves; inactive = flat fitted curve, though single readings scatter.
Potency is the fitted concentration of half-maximal effect.

Sequence of Voltage-gated inwardly rectifying potassium channel KCNH2 (Homo sapiens) (Q12809 whole entry, looked up): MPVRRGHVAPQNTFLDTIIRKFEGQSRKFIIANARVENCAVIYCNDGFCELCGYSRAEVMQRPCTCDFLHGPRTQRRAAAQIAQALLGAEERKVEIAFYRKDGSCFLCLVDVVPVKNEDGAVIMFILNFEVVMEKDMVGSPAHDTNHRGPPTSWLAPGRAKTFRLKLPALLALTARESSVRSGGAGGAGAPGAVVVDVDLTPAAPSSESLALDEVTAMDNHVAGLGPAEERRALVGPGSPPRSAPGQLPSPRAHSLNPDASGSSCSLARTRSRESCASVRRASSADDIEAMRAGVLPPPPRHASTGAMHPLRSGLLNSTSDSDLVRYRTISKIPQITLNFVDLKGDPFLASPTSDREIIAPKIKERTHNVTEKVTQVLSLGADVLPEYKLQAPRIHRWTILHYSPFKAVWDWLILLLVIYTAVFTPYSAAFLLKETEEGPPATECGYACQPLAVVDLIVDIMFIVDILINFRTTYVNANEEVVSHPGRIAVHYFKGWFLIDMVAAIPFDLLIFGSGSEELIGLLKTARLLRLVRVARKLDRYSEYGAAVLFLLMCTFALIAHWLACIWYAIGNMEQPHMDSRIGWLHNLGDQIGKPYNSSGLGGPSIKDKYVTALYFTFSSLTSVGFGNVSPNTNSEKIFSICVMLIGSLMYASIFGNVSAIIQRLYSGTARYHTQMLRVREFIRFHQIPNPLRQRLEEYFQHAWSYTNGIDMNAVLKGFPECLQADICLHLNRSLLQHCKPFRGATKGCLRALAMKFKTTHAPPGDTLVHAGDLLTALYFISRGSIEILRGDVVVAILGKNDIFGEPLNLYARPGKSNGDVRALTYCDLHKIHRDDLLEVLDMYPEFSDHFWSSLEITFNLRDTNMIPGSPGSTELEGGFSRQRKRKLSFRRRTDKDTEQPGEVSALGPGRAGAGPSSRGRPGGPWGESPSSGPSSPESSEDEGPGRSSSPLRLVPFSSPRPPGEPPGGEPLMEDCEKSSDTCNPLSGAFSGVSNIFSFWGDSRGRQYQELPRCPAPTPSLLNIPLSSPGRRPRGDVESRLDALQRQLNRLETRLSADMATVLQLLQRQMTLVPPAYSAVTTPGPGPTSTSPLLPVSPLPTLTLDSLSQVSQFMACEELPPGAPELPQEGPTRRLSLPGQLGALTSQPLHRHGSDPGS

This assay addresses Voltage-gated inwardly rectifying potassium channel KCNH2 (Homo sapiens) (UniProt Q12809). Kind of assay: Human Ether-a-go-go-Related Gene (hERG) channel small molecule antagonists: fluorescence cell-based qHTS assay (AID 1671200). Note: nearly all actives have a fitted effect of over 50% in size. The note with it: hERG-U2OS cells, FluxOR thallium flux fluorescence; series mostly up to 76.8 µM. An excerpt: National Center for Advancing Translational Sciences [NCATS]
U.S. Environmental Protection Agency [EPA]
National Institutes of Environmental Health Sciences [NIEHS]
National Toxicology Program [NTP]
U.S. Food and Drug Administration [FDA]
Mutations in the hERG channel cause Long QT (LQT) syndrome. LQT syndrome is a cardiac disorder which can cause ventricle arrhythmia and sudden death. Additionally, compounds which block the hERG channel can cause acquired LQT syndrome. Several FDA approved drugs have been removed from the market due to their hERG blocking activity. A cell-based hERG channel inhibition assay can be used to screen chemical compounds that inhibit hERG channel. This assay measures hERG channel activity using thallium ions as surrogate ions to measure potassium into the cells.
Tox21 Assay Protocol Summary:
hERG-U2OS cells were resuspended in culture medium and dispensed into 1536-well, black wall/clear-bottom plates at 1000cells/well/3uL using a Multidrop Combi dispenser (Thermo Fisher, Waltham, MA). After plates were incubated at 37 C overnight, 3 uL of Loading Buffer provided by FluxOR II Potassium Ion Channel Assay kit (Thermo, Carlsbad, CA) was added to each well. The assay plates were then incubated at room temperature in the dark for 1h. […] After the assay plates were incubated at room temperature for 10 min, 1 uL of Stimulus Buffer provided by FluxOR II Potassium Ion Channel Assay kit was added into each well and fluorescence intensity (480nm excitation/540nm emission) was continuously measured for 2 min at 1 second intervals using a Functional Drug Screening System (FDSS) 7000EX kinetic plate reader (Hamamatsu, Japan).
(The hERG channel carries a current that helps repolarise heart muscle cells.)
In the case of `CCSCC`, the Potency entry was “inactive”.
With `Cn1ccnc1`, the Potency result is “inactive”.
Take `C=C[Si](C)(C)Cl`: the activity change, negative = inhibition is -2.91% [at 6.97 µM] (inactive).
As for `Cc1ccc(Cl)c(N)c1Cl`, the Potency result was “inactive”.
With `CCCCCCCCCC[N+](C)(CCCCCCCCCC)CCC[Si](OC)(OC)OC`, the Potency is 2.45 µM (active).
The same measure, in the same setting: as for `Cc1ccc2sc3cccc(C)c3c2c1`, the entry is “inactive”.
With `Cc1cccc(C)c1C`, the Potency result is “inactive”.
For the molecule `COCCC(=O)OC`, the Potency result is “inactive”.
With `CN1CCN(C)CC1`, the Potency result was “inactive”.
Still for that read-out and setting: under `CC/C=C\C/C=C\C/C=C\CCCCCCCC(=O)OC` stands “inactive”; under `Clc1cccc(Cl)n1`, “inactive”; under `Oc1ccc(Cl)cc1C1CCCC1`, “inactive”.
Regarding `CCN(CCC#N)c1ccc(N=Nc2ccc([N+](=O)[O-])cc2)cc1`, the Potency result was “inactive”.
For the molecule `CCCCCCCCCCCCS(=O)(=O)Cl`, the activity change, negative = inhibition was 1.06% [at 15.8 µM] (inactive).
For `COc1ccc(OC)c(N=Nc2c(O)ccc3ccccc23)c1`, the Potency entry is “inactive”.
Same read-out and setting: under `CCCCCCCCCCCCCCCCC(C(=O)O)C(O)(CC(=O)O)C(=O)O` (stereo not given) stands “inactive”; under `CCOC(=O)OC(=O)OCC`, “inactive”; under `COC(=O)c1ccc([N+](=O)[O-])cc1`, “inactive”.
As for `CC(C)=CCC[C@H](C)CC=O`, the Potency entry is “inactive”.
As for `CCCCCCCCSCc1cc(C)c(O)c(CSCCCCCCCC)c1`, the Potency result was “inactive”.
For the molecule `CC1(C)[C@H]2CC[C@]1(C)C(=O)C2`, the Potency entry was “inactive”.
For `Oc1ccc2c(c1)CCC2`, the Potency result is “inactive”.
With `CC(=O)[C@]1(O)Cc2c(O)c3c(c(O)c2[C@@H](O[C@H]2C[C@H](N)[C@H](O)[C@H](C)O2)C1)C(=O)c1ccccc1C3=O`, the Potency result is “inactive”.
Same read-out and setting: under `C/C=C/C(=O)OCC(C)C` stands “inactive”.
For the molecule `O=C1CCC(=O)N1`, the Potency result is “inactive”.
With `Nc1c(Br)cc([N+](=O)[O-])cc1Br`, the Potency result was “inactive”.
Same read-out and setting: under `CC(C)(C)c1cc(CCC(=O)OCCSCCOC(=O)CCc2cc(C(C)(C)C)c(O)c(C(C)(C)C)c2)cc(C(C)(C)C)c1O` stands “inactive”; under `CCNc1nc(NC(C)(C)C)nc(OC)n1`, “inactive”; under `CC(C=O)c1ccccc1` (stereo not given), “inactive”.
Take `Cc1ccc2nc(-c3ccc(N)cc3)sc2c1S(=O)(=O)O`: the Potency result was “inactive”.
The same measure, in the same setting: under `N#CCCOCCC#N` stands “inactive”; under `C=CC(=O)OCC(Br)CBr` (stereo not given), “inactive”; under `c1ccc2c(c1)-c1ccc3ccc4cccc5cc-2c1c3c45`, “inactive”.
For the molecule `COc1c(Br)cc(Br)c(C)c1Br`, the Potency result was “inactive”.
In the case of `Cc1cc(Br)ccc1NC(=O)CCl`, the Potency entry was “inactive”.
As to `CC1CCC(C(C)(C)O)CC1` (stereo not given), the Potency entry was “inactive”.
Turning to `CCCCCN=C(N)N/N=C/c1c[nH]c2ccc(OC)cc12`, the Potency is 10.7 µM (active).
Regarding `O=C1OCc2ccccc21`, the Potency result is “inactive”.
As for `O=C(Nc1ccc([N+](=O)[O-])cc1)Nc1ccc([N+](=O)[O-])cc1` (tested in a mixture with another compound), the Potency entry is “inactive”.
As to `C1CCSC1`, the Potency entry was “inactive”.
